Data taken from PubChem BioAssay (Tox21).
Results filed as inconclusive are left out. Calls of active or inactive are those of the source. Unless noted, calls follow the shape of the full dose curve.

Tests used:
[1] = Nuclear factor erythroid 2-related factor 2/antioxidant responsive element (Nrf2/ARE) small molecule agonists: luciferase reporter gene qHTS assay in human keratinocytes (AID 1919969); also: nearly all actives have a fitted effect of over 35% in size; also: potency is read from the fitted curve at half-maximal effect
[2] = biological target: Gonadotropin-releasing hormone receptor (Homo sapiens) (UniProt P30968); assay: Human gonadotropin-releasing hormone receptor (GnRHR) small molecule agonists, calcium flux assay in GnRHR-HEK293 cells (AID 1920063); also: nearly all actives have a fitted effect of over 35% in size; also: potency is read from the fitted curve at half-maximal effect
Chain of Gonadotropin-releasing hormone receptor (Homo sapiens) (P30968 whole entry, looked up): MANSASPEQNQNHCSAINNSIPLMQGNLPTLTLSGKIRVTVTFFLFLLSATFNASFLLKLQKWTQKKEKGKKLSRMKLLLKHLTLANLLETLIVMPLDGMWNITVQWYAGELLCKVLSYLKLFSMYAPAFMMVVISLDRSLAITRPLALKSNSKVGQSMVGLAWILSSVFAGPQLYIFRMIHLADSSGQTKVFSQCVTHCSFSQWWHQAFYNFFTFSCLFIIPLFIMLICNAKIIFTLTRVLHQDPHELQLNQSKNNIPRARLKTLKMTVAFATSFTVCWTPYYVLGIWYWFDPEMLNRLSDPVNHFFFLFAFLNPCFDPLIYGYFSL
Procedure, shortened: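 Calcium flux, agonist mode, human GnRHR stably integrated in HEK293; dye 1 h at 37 C before compound; Ex/Em=480/540 kinetic read, 3 min; 15 concentrations, triplicate.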

[3] = biological target: KiSS-1 receptor (Homo sapiens) (UniProt Q969F8); assay: Human kisspeptin (KISS1R) small molecule agonists, calcium flux assay in KISS1R-HEK293 cells (AID 1920064; active = well fitted activation curve with a large enough effect in the repeat runs)
Chain of KiSS-1 receptor (Homo sapiens) (Q969F8 whole entry, looked up): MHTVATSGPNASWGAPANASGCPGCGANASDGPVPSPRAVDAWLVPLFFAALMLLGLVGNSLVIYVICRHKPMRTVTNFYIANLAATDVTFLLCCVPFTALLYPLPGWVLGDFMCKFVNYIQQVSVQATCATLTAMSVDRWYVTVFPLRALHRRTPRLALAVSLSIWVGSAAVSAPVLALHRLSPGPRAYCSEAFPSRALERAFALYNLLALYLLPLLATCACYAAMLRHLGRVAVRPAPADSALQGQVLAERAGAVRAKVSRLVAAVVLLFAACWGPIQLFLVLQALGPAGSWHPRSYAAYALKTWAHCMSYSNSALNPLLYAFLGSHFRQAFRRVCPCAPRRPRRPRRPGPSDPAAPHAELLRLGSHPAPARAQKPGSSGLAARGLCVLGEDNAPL
Procedure, shortened: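 Triplicate 15-concentration series were applied to dye-loaded human KISS1R HEK293 cells, and agonist-evoked calcium fluorescence was captured for 3 min.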

[4] = G protein-coupled receptor (GPCR) small molecule agonists, calcium flux assay: HEK293 wild type cell line counter screen (AID 1920065)
Procedure, shortened: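 Non-specific calcium responders were flagged by adding DMSO-dissolved compounds to dye-loaded cells and reading 480/540 nm fluorescence each second for 3 min; ATP served as positive control.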

[5] = p53 small molecule agonists, cell-based qHTS assay with human liver microsomes (AID 1963577)
Procedure, shortened: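 Cells carrying a p53-responsive bla reporter were rested 5 h (37 C, 5% CO2) before compound transfer. Human liver microsomes plus NADPH, 0.5 mg/mL final apiece, supplied metabolism during the 16 h 37 C exposure.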

[6] = p53 small molecule agonists, cell-based qHTS assay with rat liver microsomes (AID 1963578)
Procedure, shortened: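 Fluorescence from a beta-lactamase reporter under a p53 response element was measured after cells had been incubated 16 h at 37 C with test compound and rat liver microsomes plus NADPH (0.5 mg/mL final each).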

[7] = p53 small molecule agonists, cell-based qHTS assay with human liver microsomes: qHTS cell viability counter screen (AID 1963579); also: nearly all actives have a fitted effect of over 45% in size; also: potency is read from the fitted curve at half-maximal effect
Procedure, shortened: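 Seed p53RE-bla cells at 4,000 per well; incubate 5 h at 37 C; add compound, human liver microsomes and NADPH; incubate 16 h at 37 C; add CellTiter-Glo; after 30 min at room temperature, read luminescence.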

[8] = p53 small molecule agonists, cell-based qHTS assay with rat liver microsomes: qHTS cell viability counter screen (AID 1963580); also: nearly all actives have a fitted effect of over 45% in size
Procedure, shortened: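 Luminescent ATP readout (CellTiter-Glo, 30 min at room temperature) reports viability of p53RE-bla HCT-116 cells after 16 h at 37 C with test compounds under metabolic activation by rat liver microsomes and NADPH at 0.5 mg/mL final each.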

[9] = p53 small molecule agonists, cell-based qHTS assay: qHTS cell viability counter screen (AID 1963581); also: nearly all actives have a fitted effect of over 45% in size
Procedure, shortened: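 Multiplexed with the reporter read, a CellTiter-Glo step (30 min, room temperature) gauges ATP-based viability of HCT-116 p53RE-bla cells after 16 h compound incubation at 37 C.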

[10] = biological target: 5-hydroxytryptamine receptor 2A (Homo sapiens) (UniProt P28223); assay: 5-hydroxytryptamine receptor 2A (HTR2A) small molecule antagonists, cell-based qHTS assay (AID 1963586); also: nearly all actives have a fitted effect of over 45% in size
Chain of 5-hydroxytryptamine receptor 2A (Homo sapiens) (P28223 whole entry, looked up): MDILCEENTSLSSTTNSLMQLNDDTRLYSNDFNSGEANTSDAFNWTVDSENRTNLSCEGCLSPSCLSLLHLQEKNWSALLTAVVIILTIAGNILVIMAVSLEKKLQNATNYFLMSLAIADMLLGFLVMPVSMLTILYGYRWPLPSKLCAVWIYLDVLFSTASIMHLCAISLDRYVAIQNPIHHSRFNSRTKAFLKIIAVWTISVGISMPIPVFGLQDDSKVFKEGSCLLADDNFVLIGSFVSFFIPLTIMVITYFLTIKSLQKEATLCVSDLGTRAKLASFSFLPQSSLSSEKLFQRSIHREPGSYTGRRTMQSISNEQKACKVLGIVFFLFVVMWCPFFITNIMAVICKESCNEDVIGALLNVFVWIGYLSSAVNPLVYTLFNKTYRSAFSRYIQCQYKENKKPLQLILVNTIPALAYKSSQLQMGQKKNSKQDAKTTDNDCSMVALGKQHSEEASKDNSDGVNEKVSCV
Procedure, shortened: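 CHO cells stably expressing human HTR2A were plated for 18 h at 37 C, then loaded with calcium dye for 1 h. Compounds were preincubated 5 min at room temperature before DOI (4 nM solution) was added. Kinetic fluorescence was read for 3 min.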

[11] = biological target: 5-hydroxytryptamine receptor 2A (Homo sapiens) (UniProt P28223); assay: 5-hydroxytryptamine receptor 2A (HTR2A) small molecule agonists, cell-based qHTS assay (AID 1963587); also: nearly all actives have a fitted effect of over 30% in size; also: potency is read from the fitted curve at half-maximal effect
Procedure, shortened: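 HTR2A-CHO cells, plated 18 h at 37 C/5% CO2, dye-loaded 1 h at 37 C; compounds in DMSO added by pin tool (agonist mode). Intracellular calcium flux read as kinetic fluorescence on FDSS over 2 min at 1 s intervals.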

[12] = biological target: Muscarinic acetylcholine receptor M1 (Homo sapiens) (UniProt P11229); assay: Cholinergic receptor muscarinic 1 (CHRM1) small molecule antagonists, cell-based qHTS assay (AID 1963588); also: nearly all actives have a fitted effect of over 40% in size; also: potency is read from the fitted curve at half-maximal effect
Chain of Muscarinic acetylcholine receptor M1 (Homo sapiens) (P11229 whole entry, looked up): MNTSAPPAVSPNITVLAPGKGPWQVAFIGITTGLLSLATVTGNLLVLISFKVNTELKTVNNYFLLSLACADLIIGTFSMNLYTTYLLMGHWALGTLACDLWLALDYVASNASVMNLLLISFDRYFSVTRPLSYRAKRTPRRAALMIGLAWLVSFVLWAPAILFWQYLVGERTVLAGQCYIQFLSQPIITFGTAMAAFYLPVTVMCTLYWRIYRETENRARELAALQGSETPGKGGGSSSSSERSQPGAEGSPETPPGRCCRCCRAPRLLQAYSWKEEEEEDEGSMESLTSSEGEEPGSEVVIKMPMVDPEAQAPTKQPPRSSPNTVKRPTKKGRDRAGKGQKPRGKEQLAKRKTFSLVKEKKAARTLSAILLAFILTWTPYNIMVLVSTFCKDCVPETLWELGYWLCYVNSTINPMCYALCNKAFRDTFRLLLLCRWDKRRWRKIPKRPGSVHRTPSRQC
Procedure, shortened: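 Compounds were tested at 15 concentrations in three independent runs. Dye-loaded CHRM1-CHO cells were exposed 5 min at room temperature before stimulation by acetylcholine added at 50nM. Intracellular calcium was read kinetically on FDSS for 3 min.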

[13] = biological target: Muscarinic acetylcholine receptor M1 (Homo sapiens) (UniProt P11229); assay: Cholinergic receptor muscarinic 1 (CHRM1) small molecule agonists, cell-based qHTS assay (AID 1963589); also: nearly all actives have a fitted effect of over 35% in size
Procedure, shortened: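 qHTS, 15-point titration, 3 independent runs: compounds pin-transferred onto dye-loaded CHRM1-CHO cells (human M1), calcium fluorescence followed every second to detect agonism.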

[14] = cAMP Responsive Elements (CRE) small molecule antagonists, cell-based qHTS assay (AID 1963591; active = well fitted inhibition curve with a large enough effect in the signal ratio in the repeat runs, not every such curve was filed as active; the % refers to the signal ratio)
Procedure, shortened: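 Fluorescence intensity from cleaved LiveBLAzer B/G substrate (2 h, room temperature) quantified CRE-bla activity in HEK 293T cells exposed 3 h to compound with 0.25 uM final NKH477.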

[15] = biological target: Beta-2 adrenergic receptor (Homo sapiens) (UniProt P07550); assay: Adrenergic beta2 receptor (ADRB2) small molecule antagonists, cell-based qHTS assay (AID 1963592); also: series mostly up to about 92 µM; nearly all actives have a fitted effect of over 50% in size
Chain of Beta-2 adrenergic receptor (Homo sapiens) (P07550 whole entry, looked up): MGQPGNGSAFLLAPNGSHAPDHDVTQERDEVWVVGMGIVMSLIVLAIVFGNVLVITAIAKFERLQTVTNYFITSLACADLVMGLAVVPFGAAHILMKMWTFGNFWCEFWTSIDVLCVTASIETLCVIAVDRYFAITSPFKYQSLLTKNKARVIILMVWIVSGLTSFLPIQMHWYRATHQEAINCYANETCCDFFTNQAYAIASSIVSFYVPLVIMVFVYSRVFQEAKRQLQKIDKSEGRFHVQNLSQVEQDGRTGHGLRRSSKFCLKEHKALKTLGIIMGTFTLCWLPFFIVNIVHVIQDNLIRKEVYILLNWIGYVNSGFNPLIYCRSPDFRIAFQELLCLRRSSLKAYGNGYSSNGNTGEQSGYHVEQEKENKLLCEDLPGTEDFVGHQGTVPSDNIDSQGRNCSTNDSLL
Procedure, shortened: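 Assay format: CHO-ADRB2 cells, 18-20hr seeding at 37C/5% CO2, then compound plus 1nM isoproterenol agonist mix for 0.5hr RT. Homogeneous time-resolved fluorescence cAMP detection after 1hr, expressed as 665/615 nm ratio.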

[16] = biological target: Beta-2 adrenergic receptor (Homo sapiens) (UniProt P07550); assay: Adrenergic beta2 receptor (ADRB2) small molecule agonists, cell-based qHTS assay (AID 1963593);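 also: CHO cells stably overexpressing human ADRB2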
Procedure, shortened: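 CHO cells stably over-expressing ADRB2 were plated overnight at 37C, then dosed with compounds plus a stimulation mix containing 100uM IBMX and 25uM Ro-20-1724 for 0.5hr at room temperature. cAMP was measured by HTRF competition, 1hr.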

[17] = biological target: D(2) dopamine receptor (Homo sapiens) (UniProt P14416); assay: Dopamine D2 receptor (DRD2) small molecule agonists, cell-based qHTS assay (AID 1963594); also: nearly all actives have a fitted effect of over 35% in size
Chain of D(2) dopamine receptor (Homo sapiens) (P14416 whole entry, looked up): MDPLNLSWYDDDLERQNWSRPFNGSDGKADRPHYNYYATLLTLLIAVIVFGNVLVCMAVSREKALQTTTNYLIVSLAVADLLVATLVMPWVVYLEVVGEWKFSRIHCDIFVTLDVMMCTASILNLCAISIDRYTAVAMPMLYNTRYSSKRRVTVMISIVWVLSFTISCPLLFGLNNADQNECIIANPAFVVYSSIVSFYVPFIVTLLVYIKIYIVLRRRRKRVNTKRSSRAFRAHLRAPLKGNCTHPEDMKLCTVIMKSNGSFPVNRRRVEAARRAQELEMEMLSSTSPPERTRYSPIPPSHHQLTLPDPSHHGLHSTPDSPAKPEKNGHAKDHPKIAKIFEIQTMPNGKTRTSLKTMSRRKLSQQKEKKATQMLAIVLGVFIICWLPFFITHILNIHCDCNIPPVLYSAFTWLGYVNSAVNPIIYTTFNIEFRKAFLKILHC
Procedure, shortened: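 HEK293 cells stably expressing DRD2 were cultured 24 h at 37 C, then given Ro20-1724 (0.1 mM final) and compounds for 10 min at room temperature. NKH477 (200nM) was then added for 30 min. cAMP was read by HTRF.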

[18] = biological target: D(2) dopamine receptor (Homo sapiens) (UniProt P14416); assay: Dopamine D2 receptor (DRD2) small molecule antagonists, cell-based qHTS assay (AID 1963595; active = well fitted inhibition curve with a large enough effect in the signal ratio in the repeat runs, with a control signal flat; the % refers to the signal ratio; also: potency is read from the fitted curve at half-maximal effect)
Procedure, shortened: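 In this cell-based antagonist screen, compounds act for 10 min at room temperature before a 30 min challenge with 12 nM quinpirole and 200 nM NKH477. cAMP is quantified by HTRF competition in DRD2-HEK293 cells containing 0.1 mM Ro20-1724.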

[19] = p53 small molecule agonists, cell-based qHTS assay (AID 1963582; active = well fitted activation curve with a large enough effect in the signal ratio in the repeat runs, not every such curve was filed as active; the % refers to the signal ratio)
Procedure, shortened: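 Beta-lactamase reporter cells (p53RE-bla) treated with compounds for 16 h at 37 C; FRET substrate, 2 h, room temperature; fluorescence intensity.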

[20] = cAMP Responsive Elements (CRE) small molecule agonists, cell-based qHTS assay (AID 1963590)
Procedure, shortened: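 Quantitative HTS for CRE agonists: HEK 293T CRE-bla cells, overnight plating, 3 h compound incubation at 37 C/5% CO2, then 2 h room-temperature LiveBLAzer B/G FRET substrate loading.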

Measured: Potency

CC1=CC[C@H](C(C)C)C=C1
not listed: [19] | [20]
inactive: all other assays above

COC(=O)[C@@H]1[C@H]2C[C@H]3c4[nH]c5ccccc5c4CCN3C[C@@H]2CC[C@@H]1O
active: [18] 23.7 µM
not listed: [10] | [11] | [12] | [13] | [15] | [20]
inactive: all other assays above

CC/C=C\CC/C=C/C(OCC)OCC
active: [1] 61.1 µM
not listed: [8] | [9] | [10] | [13] | [14]
inactive: all other assays above

CCCN1C[C@H](CSC)C[C@@H]2c3cccc4[nH]cc(c34)C[C@H]21
not listed: [10] | [11] | [12] | [13] | [14] | [16] | [17] | [20]
inactive: all other assays above

Nc1ccc(C(=O)NCC(=O)O)cc1
not listed: [8] | [16]
inactive: all other assays above

C[C@H](CCC(=O)O)[C@H]1CC[C@H]2[C@@H]3[C@H](O)C[C@@H]4C[C@H](O)CC[C@]4(C)[C@H]3C[C@H](O)[C@]12C
not listed: [7] | [10] | [11] | [12] | [13] | [16]
inactive: all other assays above

CC(C)CCCCCCc1ccc(OCCOCCO)cc1
not listed: [7]
inactive: all other assays above

CCCCOCCOC(=O)CCCCCCCCC(=O)OCCOCCCC
not listed: [7] | [12] | [16]
inactive: all other assays above

CCCC[P+](C)(CCCC)CCCC
not listed: [10] | [14] | [15] | [19] | [20]
inactive: all other assays above

NC(=O)c1ccccc1[N+](=O)[O-]
not listed: [9] | [10] | [14] | [19]
inactive: all other assays above

CCCCCCCCCCCCN(CCO)CCO
active: [2] 30.8 µM | [7] 45.6 µM | [11] 48.8 µM | [12] 11.8 µM
inactive: [1] | [3] | [4] | [5] | [6] | [13] | [15] | [17] | [18]

CN1[C@@H]2CC[C@H]1CC(OC(=O)c1c[nH]c3ccccc13)C2 (some centres not stated)
not listed: [9] | [10] | [11] | [12] | [13] | [15] | [16]
inactive: all other assays above

CCCCCCCCCCCSCC(=O)O
not listed: [10] | [14] | [17] | [19] | [20]
inactive: all other assays above

CCCSS/C(CCO)=C(\C)N(C=O)Cc1cnc(C)nc1N
active: [1] 29.8 µM
not listed: [9] | [16] | [18] | [19]
inactive: all other assays above

CC(C)(O)C(=O)c1ccccc1
not listed: [7] | [13] | [16]
inactive: all other assays above

Cn1c(=O)c2c(ncn2CC(O)CO)n(C)c1=O (configuration not stated)
not listed: [10] | [11] | [12] | [13] | [16]
inactive: all other assays above
